The text below walks through data of PubChem BioAssay AID720595 (Broad Institute, 2013).

Molecules are shown by their SMILES. Results with a measured potency or affinity are listed apart. Values without a mark were called inactive. Calls of active or inactive are those of the source.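 Rule for the calls: active = every repeat test gives a fitted half-maximal cytotoxic concentration no higher than twice the top valid dose; inconclusive = repeats disagree, or a flat partial loss or poor fit; inactive = the rest, including signal rising instead.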

The nature of the test: ATP-based viability loss in HEK293T cells – cell-based, CellTiter-Glo luminescence, dry powder, set 2, cytotoxicity control, dose response (AID 720595). The settings on record: 72 h; series mostly up to 26 µM; activity change, negative = cytotoxicity: at the top concentration. Background: In ATP-based viability assays light output follows the ATP content of the culture.
With `COC(=O)c1ccc(NC(=O)CSc2ccc(-c3ccccn3)nn2)cc1`, the “activity change, negative = cytotoxicity” value is -7.07%. With `CC1CCN(S(=O)(=O)c2ccc(C(=O)Nc3nnc(C4CC4)o3)cc2)CC1`, the “activity change, negative = cytotoxicity” value is -30.8%. In the case of `CC1CCN(S(=O)(=O)c2ccc(C(=O)Nc3nnc(-c4ccno4)o3)cc2)CC1`, the “activity change, negative = cytotoxicity” value was 8.24%. `O=C(Nc1nnc(C2=COCCO2)o1)c1ccc(S(=O)(=O)N2CCCCC2)cc1`: the “activity change, negative = cytotoxicity” value was -13.1%.

As to `COc1ccc(-c2nnc(NC(=O)c3ccc(S(=O)(=O)N4CCC(C)CC4)cc3)o2)cc1`, the “activity change, negative = cytotoxicity” value is 0.53%. Regarding `CC1CC(C)CN(S(=O)(=O)c2ccc(C(=O)Nc3nnc(C4=COCCO4)o3)cc2)C1` (centres undefined), the “activity change, negative = cytotoxicity” value is 10.9%. As to `Nc1nc(-c2ccccn2)nc(N)c1Cc1ccc(Cl)cc1Cl`, the “activity change, negative = cytotoxicity” value is -26.5%.

Take `Cc1nnc(NC(=O)c2ccc(S(=O)(=O)N3CCCCC3)cc2)o1`: the “activity change, negative = cytotoxicity” value was 3.22%. On to `Cc1ccc(S(=O)(=O)CCc2nnc(NC(=O)c3ccccc3)s2)cc1`, for which the “activity change, negative = cytotoxicity” value is 3.04%. Take `CC(C)Cc1nnc(NC(=O)c2cccc(S(=O)(=O)N3CCOCC3)c2)s1`: the “activity change, negative = cytotoxicity” value is -10.6%.

With `Cc1c(C(=O)N(C)C)sc2nc(-c3ccccn3)[nH]c(=O)c12`, the “activity change, negative = cytotoxicity” value is -16.1%. In the case of `c1ccc(-c2nc(-c3ccncc3)n[nH]2)nc1`, the call was inactive.

On to `CC1CCN(S(=O)(=O)c2ccc(C(=O)Nc3nnc(-c4cccs4)o3)cc2)CC1`, for which the “activity change, negative = cytotoxicity” value is -32.3%. In the case of `O=C(Nc1nc(-c2ccncc2)cs1)c1cccc(S(=O)(=O)N2CCOCC2)c1`, the “activity change, negative = cytotoxicity” value is -2.67%. Consider `Cc1ccc(C(=O)Nc2nc(-c3ccccc3)cs2)o1`, for which the “activity change, negative = cytotoxicity” value is -2.19%. The same measure, in the same setting: next, `CC1CCN(S(=O)(=O)c2ccc(C(=O)Nc3nnc(-c4ccccn4)o3)cc2)CC1`: 0.61%. With `Cc1cccc(NC(=O)CSc2ccc(-c3ccccn3)nn2)c1C`, the “activity change, negative = cytotoxicity” value is -22%. Turning to `O=C(Nc1nc(-c2ccccn2)cs1)c1ccc(S(=O)(=O)N2CCOCC2)cc1`, the “activity change, negative = cytotoxicity” value is 13.6%. Take `O=C(CSc1ccc(-c2ccccn2)nn1)Nc1nccs1`: the “activity change, negative = cytotoxicity” value is -2.19%.

For the compound `O=C(CSc1ccc(-c2ccccn2)nn1)N1CCCC1`, the “activity change, negative = cytotoxicity” value is 6.61%. On the same count and under the same terms, as for `FC(F)(F)c1cc(-c2nn[nH]n2)cc(C(F)(F)F)c1`, the figure is 16.9%. Turning to `O=C(CSc1ccc(-c2ccccn2)nn1)NC1CCCCC1`, the “activity change, negative = cytotoxicity” value is -7.59%. In the case of `Cc1ccc(C(=O)Nc2nc(-c3ccccn3)cs2)cc1S(=O)(=O)N1CCOCC1`, the “activity change, negative = cytotoxicity” value is 3.37%.

On to `O=C(Nc1nc(-c2ccncc2)cs1)c1ccco1`, for which the “activity change, negative = cytotoxicity” value is 5.54%.
